MK inhibit: blocks S. pneumoniae mevalonate kinase; purified MK, PK/LDH-coupled NADH absorbance 340 nm; inhibition, % at 10 µM; 65,000 tested, 0.48% active;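 active = ranked among the strongest by inhibition in the single 10 µM screen, a fixed top-ranked set picked for dose follow-up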
Autofluor 339: intrinsic fluorescence of library compounds, ex339/em460 – biochemical, MLSMR library, data from DPM-DC assay, artefact control, profiling panel; compound autofluorescence, ex339/em460 nm, NADH buffer; active compounds read high; 1 = no-compound wells, NADH background; fluorescence fold increase at 10 µM; 65,000 tested, 5.5% active; AID 709;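 active = at 10 µM, mean starting fluorescence two-fold or more over control wells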;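 also: signal is the first read of a kinetic run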
DPM-DC inhibit: inhibitors of Streptococcus pneumoniae diphosphomevalonate decarboxylase; AID 556; purified DPM-DC, PK/LDH coupled NADH fluorescence; calls only at 10 µM; 65,000 tested, 0.49% active;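 active = the 320 compounds with the highest percent inhibition in the single-dose primary screen, excluding strongly autofluorescent ones, cut at about 32% in these data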;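 also: kinetic rate of NADH fluorescence loss reporting ADP formed by the decarboxylase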
A340 absorber: absorbance at 340 nm | compound absorbance at 340 nm, fold over control | 65,000 tested, under 10 active | AID 708 | fold change at 10 µM;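 active = at 10 µM dose, initial 340 nm absorbance at least 2 fold that of control wells; inactive = change under 2 fold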;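 also: initial absorbance extrapolated from kinetic A340 decline of NADH oxidation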
NADH coupling: inhibition of NAD/NADH coupling enzymes, library profiling. coupled PK/LDH NADH assays, four targets. IC50, µM (series often up to 10 µM). 65,000 tested, 0.02% active. AID 774;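 active = single-dose screening hits from any of four coupled enzyme assays that gave an IC50 when retested across doses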;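 also: the DPM-DC format reads NADH fluorescence rather than 340 nm absorbance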
PMK inhibit: inhibitors of Streptococcus pneumoniae phosphomevalonate kinase. purified PMK, PK/LDH-coupled NADH absorbance 340 nm. inhibition, % at 10 µM. 65,000 tested, 0.49% active;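 active = top-ranked compounds by inhibition in the single 10 µM screen, taking a fixed number of the strongest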
Of the large screens only hits and unclear results are named; the others gave an inactive call. Only some compounds are listed: those with a hit (about 6.5% of all), similar ones and a draw of the others.

Nc1nnc(CSc2ccc(Cl)cc2)s1	none
Clc1c(-c2nnc3n2CCCCC3)sc2ccccc12	none
Cc1ccc2oc(-c3ccc(NC(=O)CC(C)C)cc3)nc2c1	Autofluor 339 2.2 (not shown: DPM-DC inhibit)
O=C(C1CCN(S(=O)(=O)c2cccc3cccnc23)CC1)N1CCN(C2CCCCC2)CC1	none
COc1ccc2[nH]c(=O)c(CN(Cc3nnnn3Cc3ccc(F)cc3)CC3CCCO3)cc2c1 (stereo not drawn)	Autofluor 339 2
CCCn1c(SCC(=O)Nc2nnc(CC)s2)nnc1-c1ccco1	none
CCOC(=O)c1sc(-n2[nH]c(C)cc2=O)nc1C	none
CNc1nc2sc3c(c2c(=O)n1C)CC(C)(C)SC3	Autofluor 339 2.2
Cc1cc2ncn(C(=O)N3CCOCC3)c2cc1C	none
CCn1c(SCC(=O)c2[nH]c(C)c(C(C)=O)c2C)nnc1-c1cccs1	PMK inhibit 27
CCn1c(SCC(=O)Nc2ccc(NC(=O)c3ccco3)c(OC)c2)nc2ccccc2c1=O	Autofluor 339 5.2 (not shown: DPM-DC inhibit)
CCCN1CCN(C(=O)C2CCN(S(=O)(=O)c3ccc4c(c3)oc(=O)n4C)CC2)CC1	none
COc1cccc(C2=NOC(C(=O)Nc3cccc(C(C)=O)c3)C2)c1 (stereo not drawn)	none
Cc1cc(NCCN2CCOCC2)n2ncc(-c3ccccc3)c2n1	none
Fc1ccc2[nH]c3c(N4CCN(c5ccccc5)CC4)ncnc3c2c1	none
Cc1cccc(-n2cnc3c(c2=O)c2nc4ccccc4nc2n3Cc2ccco2)c1	Autofluor 339 3.2
O=C(Nc1ccc(-c2nc3ccccc3o2)cc1)c1ccc2c(c1)OCO2	Autofluor 339 3.6 (not shown: DPM-DC inhibit)
CC1(c2ccccn2)Nc2ccccc2-c2nc3ccccc3n21 (stereo not drawn)	Autofluor 339 3.8 (not shown: DPM-DC inhibit)
COc1cc2c(cc1NC(=O)c1ccc3c(c1)OCO3)oc1ccccc12	Autofluor 339 3, DPM-DC inhibit active
COc1cccc(OCCCCN2CCCCC2)c1	MK inhibit 55
Cn1c(=O)c2c(nc(N3CCCCC3)n2CCCNC2=NCCCC2)n(C)c1=O	none
COC(=O)c1ccc(Cn2nnc3c(sc4nc(N5CCOCC5)c5c(c43)CCCC5)c2=O)o1	none
Cc1ccc(-c2cc(-c3nnc(SCC(=O)N(C)CCC#N)n3N)c3ccccc3n2)cc1	Autofluor 339 4.24 (not shown: DPM-DC inhibit)
O=C(NCc1ccco1)c1c[nH]c2ccc(S(=O)(=O)N3CCOCC3)cc2c1=O	Autofluor 339 2.1 (not shown: DPM-DC inhibit)
O=C(Nc1ccc(Br)cc1)C1CCCN1S(=O)(=O)c1cccs1 (stereo not drawn)	none
COC(=O)c1oc2ccc(OC)cc2c1N	Autofluor 339 2.6
CCCCS(=O)(=O)c1sc2nc3c(cc2c1N)CCCC3	Autofluor 339 3.34 (not shown: DPM-DC inhibit)
N#Cc1c(-c2cccs2)cc(-c2ccccn2)nc1N	Autofluor 339 3.8 (not shown: DPM-DC inhibit)
Cc1ccc2c(SCC(=O)NCc3ccco3)nc(-c3ccc(F)cc3)nc2c1	none
Cc1ccc2nc3ccc(N4CCN(C)CC4)nn3c(=O)c2c1	Autofluor 339 2.3
Cc1nnc(SCc2ccccc2)n1N	PMK inhibit 26.0
CC(=O)Nc1c(O)n(C)c2ccccc12	PMK inhibit active
CNS(=O)(=O)c1cccc(C(=O)OC2CCCCC2=O)c1 (stereo not drawn)	PMK inhibit 28.0
CCN(Cc1cc2ccccc2[nH]c1=O)C(=O)C1CCCCC1	none
Cc1cccc2cc(CN(CCN3CCOCC3)C(=O)Nc3ccccc3F)c(=O)[nH]c12	none
Cc1ccc2oc(-c3ccc(NC(=O)c4ccc5c(c4)OCO5)cc3)nc2c1	Autofluor 339 3.7 (not shown: DPM-DC inhibit)
COc1cc2nc(N3CCNCC3)nc(N)c2cc1OC	Autofluor 339 3.96 (not shown: DPM-DC inhibit)
O=C(c1cc2nc(-c3ccco3)cc(C(F)(F)F)n2n1)N1CCN(c2ccccc2)CC1	none
Cc1cc(F)ccc1S(=O)(=O)Nc1ccccc1C(=O)Nc1ncn[nH]1	Autofluor 339 2.3 (not shown: DPM-DC inhibit)
O=C(c1ccc(-c2nnc(-c3ccccc3)o2)cc1)N1CCCCCC1	none
Cc1onc(-c2ccccc2Cl)c1C(=O)Nc1cccc(-c2cn3cccnc3n2)c1	Autofluor 339 3.5 (not shown: DPM-DC inhibit)
O=C1CCc2nc3ccccc3c(=O)n2N1	none
CC(C)=CCCC(C)N(C=O)C(C)CCC=C(C)C (stereo not drawn)	none
O=c1[nH]c(=O)n(Cc2ccco2)c2c1C(C(F)(F)F)(C(F)(F)F)N=C(C1CCCCC1)N2	Autofluor 339 2.1
COc1ccc(-c2cn3cccnc3n2)cc1NC(=O)C1CC1	Autofluor 339 3.2
COc1ccc(-c2nc(C#N)c(NCCCN3CCOCC3)o2)cc1	Autofluor 339 2.1 (not shown: DPM-DC inhibit)
O=C(Nc1ccncc1)c1cc2ccccc2oc1=O	none
COc1cccc(C(=O)n2cnnc2N)c1OC	none
CC(=O)c1cccc(NC(=O)C2CCCC2)c1	none
CCOC(=O)N1CCN(C(=O)CCn2c(=S)[nH]c3cc(OCC)c(OCC)cc3c2=O)CC1	none
CC(C)Oc1nc(-c2ccccc2O)nc2ccccc12	none
CCCNC(=O)c1c(N)n(-c2cc(OC)cc(OC)c2)c2nc3ccccc3nc12	Autofluor 339 2.5 (not shown: DPM-DC inhibit)
CCOc1ccc(OCC)c(NC(=O)CSc2nc3c(c(=O)n(C)c(=O)n3C)n2C(C)C)c1	none
Cc1nc(NC(=O)c2ccco2)sc1C(=O)Nc1ccc(Br)cc1	PMK inhibit 25
CCOC(=O)C1Cc2c([nH]c3ccccc23)CN1 (stereo not drawn)	none
CC(=O)NC(CCS(C)(=O)=O)C(=O)Nc1cccc(C)c1C (stereo not drawn)	none
N#Cc1c(-c2ccccc2)cc(C2CC2)nc1N	Autofluor 339 3.6 (not shown: DPM-DC inhibit)
COc1ccc(OC)c(C2c3c(oc4ccccc4c3=O)C(=O)N2CCCN(C)C)c1 (stereo not drawn)	none
CC(=O)Nc1ccn(-c2ccccc2)n1	none
O=C(Nc1ccccc1)c1ccccc1O	Autofluor 339 2.1 (not shown: DPM-DC inhibit)
COC(=O)C1(C)NC(=O)c2ccccc2N1 (stereo not drawn)	Autofluor 339 2.1 (not shown: DPM-DC inhibit)
Cc1cccc2cc(CN(CCN3CCCC3)C(=O)NC3CCCCC3)c(=O)[nH]c12	PMK inhibit 30.0
Cc1nn(-c2ccc(C(=O)O)cc2)c(N)c1-c1ccccc1	none
COC(=O)c1ccc(NC(=O)Cn2nnc3ccccc32)cc1	none
CCC(NC(=O)c1ccccc1O)c1ccccc1 (stereo not drawn)	Autofluor 339 3.7 (not shown: DPM-DC inhibit)
O=C(O)c1cc2c([nH]c1=O)CCCC2	Autofluor 339 2.3 (not shown: DPM-DC inhibit)
